Source: PubChem BioAssay AID1159580 (chemical genetic matrix, 2015)
Out of some 5,500 compounds screened, about 2,000 (36%) were called active. Inconclusive results (about 18%) are left out. Cut-off read from the data, not from the text of the source: active = normalized growth mostly below about 0.91 (no sharp cut-off); inconclusive = no clear call, values can overlap the other calls; inactive = mostly above about 0.92. The list shows a part of the results.

Assay: chemical genetic growth profiling, strain panel (AID 1159580);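 note: tested at 20 µM; growth read once vehicle control cultures reached saturation at 30 °C; 1 = growth at the plate median or of vehicle wells; lower values mean less growth of the strain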
Conditions: S. cerevisiae deletion strains, growth OD
[1] = locus YAL040C, strain CLN3, active compounds read low
[2] = locus YDR363W, strain ESC2, active compounds read low
[3] = locus YER002W, strain NOP16, active compounds read low
[4] = locus YNL175C, strain NOP13, active compounds read low
[5] = locus YNL197C, strain WHI3, active compounds read low
[6] = locus YNL224C, strain SQS1, active compounds read low
[7] = locus YOR083W, strain WHI5 (second series), active compounds read low

Measured: normalized growth

O=C(O)[C@H]1NCCC[C@H]1C(=O)O
inactive: [1] 1.06 | locus YCL061C, strain MRC1 (second series), active compounds read low 0.986 | locus YDR150W, strain NUM1, active compounds read low 1.01 | [2] 0.991 | [3] 0.993 | locus YMR263W, strain SAP30, active compounds read low 0.99 | locus YMR307W, strain GAS1, active compounds read low 0.991 | locus YNL128W, strain TEP1, active compounds read low 0.994 | [4] 1 | [5] 0.982 | [6] 0.999 | [7] 0.984 | locus YPL055C, strain LGE1, active compounds read low 1 | locus YPL241C, strain CIN2, active compounds read low 0.996

N[C@@H](CS(=O)O)C(=O)O
inactive: [1] 0.98 | [2] 1.01 | [3] 0.98 | locus YGR078C, strain PAC10, active compounds read low 1.01 | locus YGR229C, strain SMI1, active compounds read low 0.954 | [4] 0.987 | [5] 1.02 | [6] 1.02 | [7] 1.02
